# Compound activity: PubChem, Broad Institute
# Sampled rows, rich in hits. Any-hit rate of the full collection: about 3.9%.
# NSD2 HMT inh – NSD2 histone methyltransferase inhibitors, primary screen, biochemical, AlphaScreen, single concentration, set 2; NSD2 peptide methylation, 120 min; inhibition, % at 12.5 µM; 310,000 compounds, 0.54% hits; AID 743445, 2014; in the data active means inhibition above about 50%
# Target sequence (O96028 whole entry, looked up): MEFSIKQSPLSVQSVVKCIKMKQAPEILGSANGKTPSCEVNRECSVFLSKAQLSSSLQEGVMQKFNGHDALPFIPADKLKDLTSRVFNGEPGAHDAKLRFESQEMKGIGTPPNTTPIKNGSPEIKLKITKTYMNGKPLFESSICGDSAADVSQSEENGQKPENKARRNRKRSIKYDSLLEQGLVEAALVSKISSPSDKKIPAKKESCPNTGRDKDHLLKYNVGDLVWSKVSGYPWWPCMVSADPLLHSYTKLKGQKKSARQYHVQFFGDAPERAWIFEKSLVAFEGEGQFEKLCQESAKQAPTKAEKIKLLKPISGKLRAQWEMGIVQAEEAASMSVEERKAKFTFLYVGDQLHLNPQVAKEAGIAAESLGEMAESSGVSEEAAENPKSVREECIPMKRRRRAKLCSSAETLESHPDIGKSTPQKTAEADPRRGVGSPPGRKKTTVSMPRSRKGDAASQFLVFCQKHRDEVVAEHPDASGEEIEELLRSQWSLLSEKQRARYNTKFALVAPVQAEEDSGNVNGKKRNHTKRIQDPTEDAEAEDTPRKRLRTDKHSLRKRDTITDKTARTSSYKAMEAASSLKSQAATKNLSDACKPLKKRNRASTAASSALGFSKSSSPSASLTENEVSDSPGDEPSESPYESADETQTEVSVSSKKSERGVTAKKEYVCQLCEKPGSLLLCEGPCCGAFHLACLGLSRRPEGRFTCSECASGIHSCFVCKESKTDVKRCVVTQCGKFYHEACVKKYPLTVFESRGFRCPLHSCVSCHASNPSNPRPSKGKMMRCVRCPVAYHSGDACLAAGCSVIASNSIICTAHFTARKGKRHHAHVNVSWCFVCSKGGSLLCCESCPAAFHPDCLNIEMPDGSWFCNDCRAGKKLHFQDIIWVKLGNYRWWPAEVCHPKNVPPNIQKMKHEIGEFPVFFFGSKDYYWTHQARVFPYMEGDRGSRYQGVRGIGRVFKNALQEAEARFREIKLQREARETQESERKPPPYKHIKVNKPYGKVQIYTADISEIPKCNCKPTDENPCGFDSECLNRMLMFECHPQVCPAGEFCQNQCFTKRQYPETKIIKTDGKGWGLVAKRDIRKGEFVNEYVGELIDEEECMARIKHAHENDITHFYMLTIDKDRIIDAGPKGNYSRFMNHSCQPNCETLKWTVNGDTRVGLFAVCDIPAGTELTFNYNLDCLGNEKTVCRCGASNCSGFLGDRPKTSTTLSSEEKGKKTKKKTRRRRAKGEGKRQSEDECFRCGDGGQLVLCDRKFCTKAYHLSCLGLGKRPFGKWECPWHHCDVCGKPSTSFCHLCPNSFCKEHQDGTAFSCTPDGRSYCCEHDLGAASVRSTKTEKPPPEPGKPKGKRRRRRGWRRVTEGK
# ALR inh – inhibitors of human ALR sulfhydryl oxidase, primary screen, biochemical, H2O2 detection, HRP-luminol luminescence, single point. AID 485317, 2010. 290,000 compounds, 3.8% hits. purified ALR, DTT oxidation. FAD-linked sulfhydryl oxidase ALR (Homo sapiens), P55789. inhibition, % (concentration not given with the values);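 active means mean replicate inhibition above about 79%, with every replicate also reaching it, limit read from the data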
# Mot1-301 SUMO – yeast Mot1-301 growth rescue at high temperature, primary screen, SUMOylation pathway inhibitor project, S. cerevisiae, ATP luminescence, 38.5C; S. cerevisiae Mot1-301 growth rescue; percent above DMSO median, 100 means doubled; growth rescue, % at 18.8 µM; 320,000 compounds, 1% hits; AID 2716, 2010;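 active means every valid replicate shows activation above 250% relative to neutral control wells; inactive means the rest, any valid replicate at or below 250%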;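 further: OY570 slx delta 5 strain wells were the positive control but not used for scaling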
# N-glyco inh – increase of ERlucT glycosylation luciferase signal, primary screen, N-linked glycosylation inhibitor project, D54 ERlucT cells, luminescence, set 2 | D54 ERlucT glycosylation luciferase reporter, 24 h; percent of 100 nM tunicamycin response | reporter increase, % at 12.5 µM | 360,000 compounds, 0.23% hits;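 active means mean luciferase reporter signal, scaled so untreated is 0 and the glycosylation-blocking control 100, at or above a set limit in every replicate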;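 further: luciferase carries N-glycosylation sites so blocking glycosylation raises the light; 0% = median of neutral control wells and 100% = median of 100 nM tunicamycin wells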
# CDK5 p35 inh – inhibitors of human CDK5/p35 kinase, primary screen, biochemical, single concentration; Cyclin-dependent kinase 5 (Homo sapiens) + Cyclin-dependent kinase 5 activator 1 (Homo …; Recombinant CDK5/p35, ADP-Glo luminescence, 60 min; inhibition, % at 10 µM; 330,000 compounds, 0.01% hits; AID 488839, 2010;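 active means highest replicate inhibition of at least 50% and at least 75% of replicates reaching 50%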;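 further: plate controls were DMSO neutral control for no effect and GW8510 at 10 µM for full effect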
# CASP6 VEID inh – human caspase-6 inhibitors, primary screen, biochemical, VEID-R110 fluorescence, single point, set 2 | P55212 | purified caspase-6, Z-VEID-R110 cleavage fluorescence | inhibition, % at 12.5 µM | 350,000 compounds, 0.53% hits | AID 686996, 2013;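 active means mean inhibition across replicates at least about 35%, with every replicate also reaching that limit, limit read from the data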;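 further: 0% = median of neutral control wells and 100% = no fluorescence left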
# An asterisk follows results filed as active; . = no result given.
SMILES,NSD2 HMT inh,ALR inh,Mot1-301 SUMO,N-glyco inh,CDK5 p35 inh,CASP6 VEID inh
CCn1nc(C)cc1C(=O)Sc1ccc(C)cc1,-2,98*,15,9,0,-5
C[C@H](NC(=O)[C@H]1[C@H](CO)[C@H]2Cn3c(ccc(-c4ccccc4F)c3=O)[C@@H]1N2C)c1ccccc1,.,.,.,.,.,-1
Cc1cc(NCCCN2CCOCC2)n2nc(C)c(-c3ccc(F)cc3)c2n1,.,98*,16,7,1,.
CC(C)NC(=O)Nc1ccc2c(c1)C(=O)N([C@@H](C)CO)C[C@@H](C)[C@H](CN(C)Cc1ccncc1)OCCCC[C@@H](C)O2,.,.,.,.,.,-3
COc1cccc(CN(C)C[C@H]2OCc3cn(nn3)CCCC(=O)N([C@@H](C)CO)C[C@@H]2C)c1,.,.,.,.,.,0
Cc1[nH]n(C2=NCCS2)c(=O)c1N=Nc1ccccc1,5,92*,-3,4,1,4
CCCCNC(=O)CS(=O)Cc1nc(-c2cccs2)oc1C (centres undefined),.,98*,-4,2,-6,1
Cc1ccc(NC2=C([N+](=O)[O-])CS(=O)(=O)C2)cc1,1,2,6,0,0,.
CC(=O)NS(=O)(=O)c1ccc(NC(=O)c2cccc(S(=O)(=O)N3CCc4ccccc43)c2)cc1,4,97*,23,0,-2,9
O=C(NCc1n[nH]c(=S)n1-c1ccc(Cl)c(Cl)c1)c1ccc(S(=O)(=O)N2CCCCC2)cc1,-1,89*,14,3,0,3
CSc1ccc(/C=C2\C(=N)N3N=C(CC(=O)N4CCCCC4)SC3=NC2=O)cc1,11,96*,15,0,-1,-2
Fc1ccc2cc(-c3ccsc3)ncc2c1,.,-1,282*,-1,0,2
COCC#Cc1ccc2c(c1)O[C@@H](CN(C)S(=O)(=O)c1ccc(C)cc1)[C@H](C)CN([C@@H](C)CO)S2(=O)=O,.,.,.,.,.,0
O=c1cc(C(F)(F)F)nc(SCc2cccc3ccccc23)[nH]1,-3,19,-16,2,2,-4
CCCCCCCCCCCCN1[C@@H](CC(=O)O)c2cc(F)ccc2S1(=O)=O,.,98*,46,2,0,31
C[C@H](NC(=O)C[C@H]1C=C[C@H](NC(=O)Cc2ccccn2)[C@H](CO)O1)c1ccccc1,.,.,.,.,.,-1
CC1CCN(S(=O)(=O)c2ccc3c(c2)C(Cl)(Cl)C(=O)N3)CC1,41,.,.,8,.,69*
CN1C(=O)c2cc(NC(=O)c3ccc(F)c(F)c3)ccc2OC[C@@H]2O[C@@H](CC(=O)N[C@@H]3CCN(Cc4ccccc4)C3)CC[C@H]21,.,.,.,.,.,-2
N#C[C@H]1[C@H](c2ccccc2)[C@H](CO)N1C(=O)c1ccc2c(c1)OCO2,.,.,.,.,.,-3
C[C@H]1CCCCO[C@H](CN(C)CC2CC2)[C@@H](C)CN([C@@H](C)CO)C(=O)c2cc(NC(=O)c3ccncc3)ccc2O1,.,.,.,.,.,0
O=C(O)CCCC(=O)Nc1cccc([N+](=O)[O-])c1,-5,-10,-1,2,0,2
O=C(c1ccc2nc(-c3ccco3)c(-c3ccco3)nc2c1)N1CCN(c2ccccc2)CC1,3,.,.,1,0,.
O=C(Nc1ccc(F)c(Cl)c1)c1cc(C2CCCN(S(=O)(=O)c3cccc4cccnc34)C2)on1 (centres undefined),-4,.,.,-6,.,36*
Cc1ccc(-n2c(-c3cccnc3)n[nH]c2=S)c(C)c1,27,84*,.,1,0,.
CC(C)NC(=O)Nc1ccc2c(c1)C(=O)N([C@@H](C)CO)C[C@@H](C)[C@@H](CN(C)C(=O)NC(C)C)OCCCC[C@H](C)O2,.,.,.,.,.,-1
SMILES,NSD2 HMT inh,ALR inh,Mot1-301 SUMO,N-glyco inh,CDK5 p35 inh,CASP6 VEID inh
CCCc1cc(NC(=O)CCl)n(-c2ccccc2)n1,3,97*,8,0,-3,3
O=C(c1ccc(OCC2CCCO2)cc1)N1CCN(c2ccccc2)CC1 (centres undefined),8,98*,-16,0,0,-1
C[C@@H]1CCCCO[C@@H](CN(C)C(=O)Cc2ccccc2)[C@H](C)CN([C@H](C)CO)C(=O)c2cc(NS(=O)(=O)c3cccs3)ccc2O1,.,.,.,.,.,1
C=C(C)C(=O)Nc1ccc2c(c1)OCCOCCOCCO2,.,-1,-6,0,-1,53*
CSCCC(NC(=O)COc1ccccc1)C(=O)N(C)CC(=O)Nc1c(C)cccc1C (centres undefined),-1,-13,3,-2,1,42*
COCC(=O)Nc1ccc2c(c1)OC[C@@H](C)N(Cc1cc(-c3ccccc3)on1)C[C@@H](C)[C@H](OC)CN(C)C2=O,.,.,.,.,.,-4
